Results filed as inconclusive are left out. Calls of active or inactive are those of the source. How the source made its calls, unless noted: active means hit-call score of the fitted dose curve at least 0.9, where 1 is the maximum; inconclusive means response in the unintended direction; inactive means score below 0.9.
How the values were obtained:
[1] = TOX21_p53_BLA_p2_viability: Viability Assessment in the Tox21 HCT-116 p53 Agonism Beta-lactamase Assay, Phase 2 (AID 2283591);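 further: compound exposure lasted 16 h at 37 °C; actives lower the ATP signal meaning cytotoxicity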
Summary of the method: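 HCT-116 p53-bla cells (4000/well) rested 5 h at 37C, then received compounds in DMSO (217-fold dilution) for 16 h at 37C, 5% CO2. After the CCF4 read, CellTiter-Glo was added; ATP luminescence was read after 30 min at room temperature.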

[2] = TOX21_p53_BLA_p3_viability: Viability Assessment in the Tox21 HCT-116 p53 Agonism Beta-lactamase Assay, Phase 3 (AID 2283593);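 further: cells exposed to compound for 16 h before reading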
Summary of the method: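 HCT-116 cells (4000/well) rested 5 h at 37C, then got DMSO compounds by pin tool (217-fold dilution) for 16 h at 37C, 5% CO2. After the bla read, CellTiter-Glo was added and luminescence read at 30 min, room temperature.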

[3] = target: Cellular tumor antigen p53 (Homo sapiens) (UniProt P04637); assay: TOX21_p53_BLA_p3_ratio: Tox21 HCT-116 p53 Agonism Beta-lactamase Assay, Ratio, Phase 3 (AID 2283596)
Sequence of Cellular tumor antigen p53 (Homo sapiens) (P04637 whole entry, looked up): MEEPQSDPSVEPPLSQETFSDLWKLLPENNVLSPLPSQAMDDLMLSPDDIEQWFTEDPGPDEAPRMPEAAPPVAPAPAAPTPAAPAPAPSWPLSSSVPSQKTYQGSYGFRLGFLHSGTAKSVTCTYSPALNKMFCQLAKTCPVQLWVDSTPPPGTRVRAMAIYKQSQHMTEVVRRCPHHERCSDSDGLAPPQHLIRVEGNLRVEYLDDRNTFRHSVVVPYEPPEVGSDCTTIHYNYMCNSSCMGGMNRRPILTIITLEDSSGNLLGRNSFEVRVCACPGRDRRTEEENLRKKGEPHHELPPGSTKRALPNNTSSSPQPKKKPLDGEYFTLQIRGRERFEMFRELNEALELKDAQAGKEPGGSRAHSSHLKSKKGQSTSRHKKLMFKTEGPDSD
Summary of the method: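 HCT116 p53-bla cells (4000/well) given compound in DMSO (217-fold dilution) after 5 h, incubated 16 h at 37C. CCF4-AM substrate 2 h at room temperature; 460/530 nm emission ratio, gain fitted against DMSO.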

[4] = TOX21_p53_BLA_p4_viability: Viability Assessment in the Tox21 HCT-116 p53 Agonism Beta-lactamase Assay, Phase 4 (AID 2283597);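 further: hits lower the luminescence signal meaning cytotoxicity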
Summary of the method: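 Luminescent ATP readout (CellTiter-Glo, 30 min, room temperature) in the same wells as the p53 bla ratio. HCT116 cells were treated for 16 h at 37C with DMSO-dissolved compounds.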

[5] = target: Cellular tumor antigen p53 (Homo sapiens) (UniProt P04637); assay: TOX21_p53_BLA_p5_ratio: Tox21 HCT-116 p53 Agonism Beta-lactamase Assay, Ratio, Phase 5 (AID 2283599)
Summary of the method: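 HCT-116 cells carrying a p53-inducible beta-lactamase reporter were seeded at 4000 cells/well and dosed after 5 h with compound in DMSO (217-fold dilution). After 16 h at 37C, CCF4-AM substrate was added for 2 h, and the 460/530 nm emission ratio was scored as gain-of-signal versus DMSO.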

[6] = TOX21_p53_BLA_p5_viability: Viability Assessment in the Tox21 HCT-116 p53 Agonism Beta-lactamase Assay, Phase 5 (AID 2283600)
Summary of the method: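 Seeded cells (4000/well) settle 5 h before compound addition. Plates then incubate 16 h at 37C, receive FRET substrate for 2 h, and finally CellTiter-Glo, with luminescence measured after a 30 min room-temperature incubation.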

[7] = target: Cellular tumor antigen p53 (Homo sapiens) (UniProt P04637); assay: TOX21_p53_BLA_p4_ratio: Tox21 HCT-116 p53 Agonism Beta-lactamase Assay, Ratio, Phase 4 (AID 2283601)
Summary of the method: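 HCT116 cells carrying an inducible beta-lactamase reporter were plated at 4000 cells/well, rested 5 h, then exposed to compounds in DMSO (217-fold dilution) for 16 h at 37C. CCF4-AM substrate was loaded 2 h at room temperature; 460/530 nm emission ratio scored gain-of-signal versus DMSO.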

[8] = CCTE_Harrill_HTTr_Viability_MCF7: CCTE's 6-hour Cell Viability Assessment for the High-Throughput Transcriptomics (HTTr) Platform, in MCF-7 cells cultured in DMEM + 10% fetal bovine serum, Harrill Lab (AID 2284010; active means hit-call score of the fitted dose curve at least 0.9, where 1 is the maximum; inactive means score below 0.9)
Summary of the method: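 MCF-7 cells in DMEM + 10% FBS, 384-well, exposed 6 h to an eight-point dilution series. Membrane integrity scored by high-content imaging of propidium iodide exclusion; bidirectional fit versus DMSO.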

[9] = CCTE_Harrill_HTTr_Apoptosis_MCF7: CCTE's 6-hour Apoptosis Assessment for the High-Throughput Transcriptomics (HTTr) Platform, in MCF-7 cells cultured in DMEM + 10% fetal bovine serum, Harrill Lab (AID 2284011; active means hit-call score of the fitted dose curve at least 0.9, where 1 is the maximum; inactive means score below 0.9)
Summary of the method: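 Apoptosis in MCF-7 cells grown in DMEM with 10% fetal bovine serum was scored after a six hour exposure by high content imaging of caspase-3/7 activation (CellEvent Caspase 3/7 Green), with DMSO serving as negative control and baseline.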

[10] = CCTE_Harrill_HTTr_CellCount_MCF7: CCTE's Cell Proliferation Assessment for the High-Throughput Transcriptomics (HTTr) Platform, Harrill Lab (AID 2284012);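 further: cells exposed to compound for six hours; intended direction is loss of nuclei count meaning fewer cells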
Summary of the method: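 MCF7 cells exposed 6 hours to an eight-point dilution series; Hoechst-stained nuclei counted by high-content imaging. Bidirectional curve fitting against DMSO baseline.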

Row | Compound | outcome [1] | outcome [2] | outcome [3] | outcome [4] | outcome [5] | outcome [6] | outcome [7] | AC50 [1] | AC50 [4] | AC50 [5] | outcome [8] | outcome [9] | outcome [10]
1 | C=C1CC2C3CCC4=CC(=O)C=C[C@]4(C)[C@@]3(F)[C@@H](O)C[C@]2(C)[C@@]1(O)C(=O)COC(C)=O (stereo partly specified) | inactive | inactive | inactive | inactive | inactive | inactive | inactive | – | – | – | – | – | –
2 | CC(=O)c1ccc2c(c1)N(CCCN1CCC(CCO)CC1)c1ccccc1S2 | inactive | inactive | inactive | inactive | inactive | – | inactive | – | – | – | – | – | –
3 | O=C(O)CCCC/C=C(\c1ccccc1)c1cccnc1 | inactive | inactive | inactive | inactive | inactive | – | inactive | – | – | – | – | – | –
4 | CC(=O)O[C@H]1C[C@@H]2CC[C@@H]3[C@H](CC[C@@]4(C)[C@H]3C[C@H]([N+]3(C)CCCCC3)[C@@H]4OC(C)=O)[C@@]2(C)C[C@@H]1[N+]1(C)CCCCC1 | inactive | inactive | inactive | inactive | inactive | inactive | inactive | – | – | – | – | – | –
5 | CC(C)n1nc(-c2cc3cc(O)ccc3[nH]2)c2c(N)ncnc21 | – | inactive | inactive | – | – | inactive | inactive | 23 µM (active) | 11.6 µM (active) | 34.6 µM (active) | – | – | –
6 | CCCCCCCCCCCBr | inactive | inactive | inactive | inactive | inactive | – | inactive | – | – | – | – | – | –
7 | Nc1ccc(NC(=O)c2ccc(N)cc2)cc1 | inactive | inactive | inactive | inactive | – | inactive | inactive | – | – | – | – | – | –
8 | NS(=O)(=O)c1cc(C2(O)NC(=O)c3ccccc32)ccc1Cl (stereo unspecified) | inactive | inactive | inactive | inactive | inactive | inactive | inactive | – | – | – | – | – | –
9 | Cc1nc(C)c(C)nc1C | inactive | inactive | inactive | inactive | inactive | inactive | – | – | – | – | inactive | inactive | inactive
10 | CCOC(=O)c1cccnc1 | inactive | inactive | inactive | inactive | inactive | – | inactive | – | – | – | – | – | –
11 | CC(=O)N1C[C@H](O)C[C@H]1C(=O)O | inactive | inactive | inactive | inactive | inactive | inactive | inactive | – | – | – | – | – | –
12 | CC(=NO)C(C)=NO | inactive | inactive | inactive | inactive | inactive | inactive | inactive | – | – | – | – | – | –

Source: PubChem BioAssay (EPA / NIEHS)
